Results filed as inconclusive are left out. Active and inactive are the calls of the source. Unless noted, calls follow the shape of the full dose curve.
What was measured:
[1] = target: Lysosomal acid glucosylceramidase (Homo sapiens) (UniProt P04062); experiment: Glucocerebrosidase-p2 (AID 348; in the data active = potency below about 10 µM; also: potency is read from the fitted curve at half-maximal effect); conditions: purified GBA, blue fluorogenic substrate, 40 min
Summary of the method: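 Compounds titrated from 0.6 nM upwards against 0.2 nM enzyme in pH 5.9 citric acid/KH2PO4, taurocholate, tween-20; blue fluorogenic substrate 80 uM, 40 min room temperature, stopped and read Ex 365/Em 440 for AC50.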

[2] = target: Cytochrome P450 1A2 (Homo sapiens) (UniProt P05177); experiment: p450-cyp1a2 (AID 410); conditions: recombinant CYP1A2, luciferin-ME demethylation, luminescence; series mostly up to 57 µM; also: potency is read from the fitted curve at half-maximal effect;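 as to activity change, negative = inhibition: -100% = full effect of reference inhibitor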
Sequence of Cytochrome P450 1A2 (Homo sapiens) (P05177 whole entry, looked up): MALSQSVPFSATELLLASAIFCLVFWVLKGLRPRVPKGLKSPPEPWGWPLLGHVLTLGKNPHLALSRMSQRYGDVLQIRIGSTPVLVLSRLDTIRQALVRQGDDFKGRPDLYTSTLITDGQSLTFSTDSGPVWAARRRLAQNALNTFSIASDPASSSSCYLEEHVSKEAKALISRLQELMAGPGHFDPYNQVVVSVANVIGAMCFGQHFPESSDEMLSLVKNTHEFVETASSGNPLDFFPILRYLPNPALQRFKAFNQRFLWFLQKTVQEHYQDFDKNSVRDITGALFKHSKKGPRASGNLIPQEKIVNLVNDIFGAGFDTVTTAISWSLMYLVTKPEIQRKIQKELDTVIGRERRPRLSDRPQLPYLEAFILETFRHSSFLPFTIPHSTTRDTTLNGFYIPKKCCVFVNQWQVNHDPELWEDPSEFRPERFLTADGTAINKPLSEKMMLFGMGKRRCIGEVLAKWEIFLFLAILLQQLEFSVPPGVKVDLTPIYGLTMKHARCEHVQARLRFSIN
Summary of the method: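 Luminescent readout of luciferin formed from Luciferin-ME by human CYP1A2; data normalized against complete inhibition by 57 uM furafylline. Enzyme 20nM, substrate 100uM at Km, 100mM KPO4 buffer, 60 min reaction at room temperature.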

[3] = target: Glucocorticoid receptor (Homo sapiens) (UniProt P04150); experiment: GR-GFP Redistribution (AID 450;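 active = compounds whose dose series gives a full or clear partial fitted curve of increased nuclear translocation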; also: potency is read from the fitted curve at half-maximal effect); conditions: U2OS GR-GFP nuclear translocation, laser cytometry, 2 h
Sequence of Glucocorticoid receptor (Homo sapiens) (P04150 whole entry, looked up, the tested form may be a part): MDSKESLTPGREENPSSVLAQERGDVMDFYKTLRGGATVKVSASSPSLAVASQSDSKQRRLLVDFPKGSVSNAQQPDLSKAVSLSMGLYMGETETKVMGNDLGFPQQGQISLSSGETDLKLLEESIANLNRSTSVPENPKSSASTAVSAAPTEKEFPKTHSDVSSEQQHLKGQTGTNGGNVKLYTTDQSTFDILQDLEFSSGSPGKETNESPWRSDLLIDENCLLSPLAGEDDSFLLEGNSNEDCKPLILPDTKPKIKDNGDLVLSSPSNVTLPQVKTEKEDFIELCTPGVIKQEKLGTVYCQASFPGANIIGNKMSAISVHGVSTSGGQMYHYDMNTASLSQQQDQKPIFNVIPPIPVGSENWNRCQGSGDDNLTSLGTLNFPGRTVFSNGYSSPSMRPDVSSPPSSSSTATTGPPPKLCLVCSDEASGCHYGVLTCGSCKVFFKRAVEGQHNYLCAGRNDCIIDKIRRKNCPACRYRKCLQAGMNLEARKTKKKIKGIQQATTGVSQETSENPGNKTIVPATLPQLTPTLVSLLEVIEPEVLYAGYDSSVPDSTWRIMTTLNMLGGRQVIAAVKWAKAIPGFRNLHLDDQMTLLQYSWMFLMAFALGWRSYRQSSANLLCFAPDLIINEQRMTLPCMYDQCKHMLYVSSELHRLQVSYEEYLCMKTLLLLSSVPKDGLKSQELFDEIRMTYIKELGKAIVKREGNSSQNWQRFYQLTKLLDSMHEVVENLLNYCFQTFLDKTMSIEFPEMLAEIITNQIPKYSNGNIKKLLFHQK

[4] = target: Glucocorticoid receptor (Homo sapiens) (UniProt P04150); experiment: GR-EFC Redistribution (AID 451); conditions: CHO-K1 GR-EFC translocation, beta-gal luminescence, 2 h; also: potency is read from the fitted curve at half-maximal effect
Summary of the method: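 Translocation of GR-ED fusion to nuclear EA restores b-gal, read by luminescence after 1 h room-temperature detection. Engineered CHO-K1 biosensor cells, 1,000/well, exposed 2 h at 37 C to titrations up to 46 uM final.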

[5] = target: Mitogen-activated protein kinase 10 (Mus musculus) (UniProt Q61831); experiment: JNK3 AlphaScreen Assay (AID 530; active = well fitted curve in either direction with a large enough effect, not every such curve was filed as active;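 also: kinase came from lysate of stimulated human HepG2 cells; signal reports phosphorylation of biotinylated GST-cJun 1-79 at Ser73 with 10 µM ATP; % is scaled to controls: 0 for no effect and ±100 for the full control effect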); conditions: JNK3 lysate, c-Jun phosphorylation; series mostly up to 57.1 µM
Summary of the method: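 Compound titrations were preincubated 15 minutes at room temperature with substrate, antibody and pre-activated JNK3-containing HepG2 lysate. Reactions were started with 10 uM ATP and stopped with EDTA-containing bead buffer for AlphaScreen detection.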

[6] = target: 3',5'-cyclic-AMP phosphodiesterase 4B (Homo sapiens) (UniProt Q07343); experiment: qHTS Assay for Inhibitors of PDE-IV (AID 607; active = well fitted activation curve with a large enough effect in the main read-out, with a control signal flat, not every such curve was filed as active; also: % of control where 0% means no effect); conditions: HEK293 ACTOne CNG channel cells, membrane potential fluorescence; series mostly up to 22.9 µM
Sequence of 3',5'-cyclic-AMP phosphodiesterase 4B (Homo sapiens) (Q07343 whole entry, looked up): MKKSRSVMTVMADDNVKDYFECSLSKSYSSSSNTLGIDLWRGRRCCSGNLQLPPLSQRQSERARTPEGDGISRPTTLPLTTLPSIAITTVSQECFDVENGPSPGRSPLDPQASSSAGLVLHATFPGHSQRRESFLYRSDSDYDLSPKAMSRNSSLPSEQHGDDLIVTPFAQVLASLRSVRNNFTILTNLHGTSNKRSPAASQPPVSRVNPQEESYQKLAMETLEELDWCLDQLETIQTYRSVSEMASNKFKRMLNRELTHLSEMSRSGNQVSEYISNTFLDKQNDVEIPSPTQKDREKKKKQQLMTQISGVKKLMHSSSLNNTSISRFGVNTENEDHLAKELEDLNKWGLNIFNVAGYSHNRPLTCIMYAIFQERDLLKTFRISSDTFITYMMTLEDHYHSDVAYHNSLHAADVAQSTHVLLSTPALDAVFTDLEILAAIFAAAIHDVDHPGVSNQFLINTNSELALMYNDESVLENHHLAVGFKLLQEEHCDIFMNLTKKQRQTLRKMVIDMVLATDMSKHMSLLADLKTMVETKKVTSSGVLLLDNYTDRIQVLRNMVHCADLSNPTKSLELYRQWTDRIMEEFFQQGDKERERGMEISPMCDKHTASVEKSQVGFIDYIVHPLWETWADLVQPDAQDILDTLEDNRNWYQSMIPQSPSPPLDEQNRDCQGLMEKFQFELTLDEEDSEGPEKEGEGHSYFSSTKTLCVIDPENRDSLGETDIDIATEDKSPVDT
Summary of the method: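 The readout is membrane depolarisation from a cAMP-sensing CNG channel, detected with a potential dye at ex 535/em 590. Cells were HEK293-derived (endogenous PDE-IV) at 1000 cells/well, titrated up to 22.9 uM final.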

[7] = target: Cytochrome P450 3A4 (Homo sapiens) (UniProt P08684); experiment: qHTS Assay for Activators of Cytochrome P450 3A4 (AID 885; active = well fitted curve in the direction sought with a large enough effect; an effect the other way counts as inactive or inconclusive; also: nearly all actives have a fitted effect of over 65% in size); conditions: recombinant CYP3A4, Luciferin-PPXE luminescence, 60 min; series mostly up to 57.1 µM
Sequence of Cytochrome P450 3A4 (Homo sapiens) (P08684 whole entry, looked up): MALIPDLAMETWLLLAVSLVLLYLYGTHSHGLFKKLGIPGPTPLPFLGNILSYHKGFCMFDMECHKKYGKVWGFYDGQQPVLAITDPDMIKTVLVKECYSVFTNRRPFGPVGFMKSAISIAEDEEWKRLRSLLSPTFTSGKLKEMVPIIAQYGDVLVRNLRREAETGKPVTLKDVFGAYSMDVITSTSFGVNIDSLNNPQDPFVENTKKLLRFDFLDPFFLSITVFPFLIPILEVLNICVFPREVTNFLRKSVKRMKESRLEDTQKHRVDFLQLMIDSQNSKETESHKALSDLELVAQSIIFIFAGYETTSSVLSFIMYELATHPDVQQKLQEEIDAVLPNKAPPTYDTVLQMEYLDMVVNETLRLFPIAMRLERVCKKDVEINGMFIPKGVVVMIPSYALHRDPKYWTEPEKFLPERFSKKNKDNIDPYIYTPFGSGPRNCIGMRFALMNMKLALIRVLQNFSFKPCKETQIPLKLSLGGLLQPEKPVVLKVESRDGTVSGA
Summary of the method: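 Steps: enzyme/substrate mix dispensed; compound added, 10 min RT; NADPH regeneration solution added, 60 min RT; luciferin detection buffer stops reaction; 20 min later luminescence measured.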

[8] = qHTS Assay for Identification of Small Molecule Agonists for Hypoxia Response Element Signaling Pathway (AID 914; active = well fitted activation curve with a large enough effect in the signal ratio, with a control signal flat, not every such curve was filed as active; the % refers to the signal ratio; also: potency is read from the fitted curve at half-maximal effect); conditions: ME-180 HRE-bla reporter, beta-lactamase ratio, CoCl2, 17 h; activation: stronger effect = higher value
Summary of the method: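 Compounds in a titration series were added to ME-180 reporter cells alongside an EC50 level of CoCl2. After 17 hours, beta-lactamase activity was read as the 460nm/530nm emission ratio of CCF4, giving AC50 values.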

[9] = qHTS Assay for Lipid Storage Modulators (AID 1519); conditions: Drosophila S3 cells, BODIPY lipid droplet/cell ratio, laser cytometry, cells loaded with oleic acid; for activity change, negative = inhibition: at 57.5 µM (top of the series)
Summary of the method: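 Cells seeded at 5,000 per well were treated with compounds over a concentration series and loaded with oleic acid (400 uM, as added). Lipid droplet fluorescence (488 nm excitation, 500-530 nm channel) was read by laser-scanning cytometry and normalized to 20 uM Triacsin C.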

[10] = Primary qHTS for small molecule stabilizers of the endoplasmic reticulum resident proteome: Secreted ER Calcium Modulated Protein (SERCaMP) assay (AID 1508630; active = well fitted curve in the direction sought with a large enough effect; an effect the other way counts as inactive or inconclusive; also: % is scaled to controls: 0 for no effect and ±100 for the full control effect); conditions: SH-SY5Y GLuc-SERCaMP (Gaussia luciferase released on ER calcium loss) secretion, thapsigargin, luminescence; series mostly up to 38.4 µM
Summary of the method: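 GLuc-SERCaMP-expressing SH-SY5Y cells, pretreated 16 h with compound, are challenged with thapsigargin to empty ER calcium stores; after 4 h, coelenterazine is added directly to the medium and luminescence is imaged.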

[11] = NFAT Signaling Pathway (AID 444; active = well fitted curve in either direction with a large enough effect, not every such curve was filed as active;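 also: carbachol stimulus at about its EC50 of 1 µM final; % is scaled to controls: 0 for no effect and ±100 for the full control effect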); conditions: Jurkat NFAT-bla M1, carbachol, beta-lactamase ratio, 5 h; at 7.69 µM (top of the series) unless noted
Summary of the method: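 Read-out: CCF4 FRET ratio (460 nm/530 nm) after 1 h RT dye loading, used for %activity and AC50 from titration series. Cells: Jurkat NFAT-β-lactamase/M1 line, treated with compound plus 1 uM carbachol for 5 h, 37 °C.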

[12] = Stat Signaling Pathway (AID 446; active = well fitted curve in either direction with a large enough effect, not every such curve was filed as active;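 also: ME-180 cervical cancer cells given 40 pM IL-6 alongside compound; SIE-controlled beta-lactamase reporter measured as 460/530 nm FRET emission ratio; % is scaled to controls: 0 for no effect and ±100 for the full control effect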); conditions: ME-180 SIE beta-lactamase reporter, IL-6 stimulated, 5 h; at 7.69 µM (top of the series) unless noted
Summary of the method: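 Screening format detects activators and inhibitors alike: ME-180 SIE-bla cells stimulated at 40 pM IL-6 for 5 hrs with compound, then dual-emission beta-lactamase read at 405 nm excitation.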

[13] = AP1 Signaling Pathway (AID 357; active = well fitted curve in either direction with a large enough effect, not every such curve was filed as active); conditions: ME-180 (cervical carcinoma) AP-1-bla reporter, EGF-induced, beta-lactamase ratio, 5 h; at 7.69 µM (top of the series) unless noted
Summary of the method: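 First, ME-180 AP-1-bla cells were cultured overnight at 37 °C in low-serum Opti-MEM. Next, titrated compounds with EC50 EGF were incubated 5 hours. Finally, CCF4 was added for 2.5 hours and the 460/530 nm ratio recorded.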

[14] = target: Cytochrome P450 2D6 (Homo sapiens) (UniProt P10635); experiment: qHTS Assay for Inhibitors and Substrates of Cytochrome P450 2D6 (AID 891; active = well fitted curve in the direction sought with a large enough effect; an effect the other way counts as inactive or inconclusive; also: potency is read from the fitted curve at half-maximal effect; nearly all actives have a fitted effect of over 60% in size); conditions: recombinant CYP2D6, luciferin-ME EGE luminescence; series mostly up to 57.1 µM
Sequence of Cytochrome P450 2D6 (Homo sapiens) (P10635 whole entry, looked up): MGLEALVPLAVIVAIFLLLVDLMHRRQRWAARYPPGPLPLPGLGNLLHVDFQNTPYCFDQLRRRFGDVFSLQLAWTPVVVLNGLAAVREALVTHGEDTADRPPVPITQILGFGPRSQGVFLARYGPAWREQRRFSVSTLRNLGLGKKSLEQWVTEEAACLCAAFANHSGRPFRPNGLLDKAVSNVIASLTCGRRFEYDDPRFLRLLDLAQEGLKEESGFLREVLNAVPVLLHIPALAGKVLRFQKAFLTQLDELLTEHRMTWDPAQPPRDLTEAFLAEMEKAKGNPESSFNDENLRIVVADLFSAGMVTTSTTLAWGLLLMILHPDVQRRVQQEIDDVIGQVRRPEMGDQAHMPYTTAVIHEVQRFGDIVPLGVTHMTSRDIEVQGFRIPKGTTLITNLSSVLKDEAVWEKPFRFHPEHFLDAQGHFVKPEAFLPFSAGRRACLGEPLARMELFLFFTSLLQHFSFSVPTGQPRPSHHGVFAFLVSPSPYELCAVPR
Summary of the method: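 Human CYP2D6 (5 nM) with 30 uM Luciferin-ME EGE (at Km) in 100 mM KPO4, compound preincubated 10 min, then NADPH regeneration system for 60 min at room temperature. Luciferin read by luminescence; normalized to 1.43 uM quinidine.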

[15] = Confirmation and Secondary Assay for Modulators of Hemoglobin Beta Chain Splicing at IVS2 654 locus (AID 910; active = well fitted curve in the direction sought with a large enough effect; an effect the other way counts as inactive or inconclusive;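 also: HeLa cells stably carrying EGFP split by mutant beta-globin IVS2-654 intron; per-well total GFP intensity by laser scanning cytometry after 2-day treatment; % of control where 0% means no effect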); conditions: HeLa EGFP-654 splicing reporter, GFP fluorescence, 48 h; series mostly up to 38.3 µM
Summary of the method: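 Readout: per-well total peak green fluorescence (488 nm ex, 500–520 nm em) from objects 5–250 µm, reflecting correct splicing of an EGFP-654 reporter. Compounds were applied for 2 days at 37 °C to overnight-plated HeLa EGFP-654 cells; controls were DMSO and 500 nM IVS2-654 PNA.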

[16] = Confirmation and Secondary Assay for Modulators of Hemoglobin Beta Chain Splicing at IVS2 705 locus (AID 930; active = well fitted curve in the direction sought with a large enough effect; an effect the other way counts as inactive or inconclusive;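 also: HeLa cells stably expressing the EGFP-705 splicing reporter; GFP fluorescence per well restored by corrected splicing of the IVS2-705 intron in EGFP; % of control where 0% means no effect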); conditions: HeLa EGFP-705 splicing reporter, GFP fluorescence, 48 h; series mostly up to 38.3 µM
Summary of the method: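 Assay measures total GFP intensity per well in HeLa EGFP-705 cells after 2 days with compound; mis-splicing normally truncates EGFP, so fluorescence indicates corrected splicing.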

[17] = target: Ubiquitin carboxyl-terminal hydrolase 1 (Homo sapiens) (UniProt O94782); experiment: Inhibitors of USP1/UAF1: Pilot qHTS (AID 504865; active = well fitted curve in the direction sought with a large enough effect; an effect the other way counts as inactive or inconclusive;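 also: rhodamine fluorescence freed from ubiquitin-rhodamine substrate followed over time; top concentration of the series differs between compounds; % is scaled to controls: 0 for no effect and ±100 for the full control effect; nearly all actives have a fitted effect of over 35% in size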); conditions: purified USP1/UAF1, Ub-rhodamine cleavage fluorescence; series mostly up to 54.9 µM
Sequence of Ubiquitin carboxyl-terminal hydrolase 1 (Homo sapiens) (O94782 whole entry, looked up): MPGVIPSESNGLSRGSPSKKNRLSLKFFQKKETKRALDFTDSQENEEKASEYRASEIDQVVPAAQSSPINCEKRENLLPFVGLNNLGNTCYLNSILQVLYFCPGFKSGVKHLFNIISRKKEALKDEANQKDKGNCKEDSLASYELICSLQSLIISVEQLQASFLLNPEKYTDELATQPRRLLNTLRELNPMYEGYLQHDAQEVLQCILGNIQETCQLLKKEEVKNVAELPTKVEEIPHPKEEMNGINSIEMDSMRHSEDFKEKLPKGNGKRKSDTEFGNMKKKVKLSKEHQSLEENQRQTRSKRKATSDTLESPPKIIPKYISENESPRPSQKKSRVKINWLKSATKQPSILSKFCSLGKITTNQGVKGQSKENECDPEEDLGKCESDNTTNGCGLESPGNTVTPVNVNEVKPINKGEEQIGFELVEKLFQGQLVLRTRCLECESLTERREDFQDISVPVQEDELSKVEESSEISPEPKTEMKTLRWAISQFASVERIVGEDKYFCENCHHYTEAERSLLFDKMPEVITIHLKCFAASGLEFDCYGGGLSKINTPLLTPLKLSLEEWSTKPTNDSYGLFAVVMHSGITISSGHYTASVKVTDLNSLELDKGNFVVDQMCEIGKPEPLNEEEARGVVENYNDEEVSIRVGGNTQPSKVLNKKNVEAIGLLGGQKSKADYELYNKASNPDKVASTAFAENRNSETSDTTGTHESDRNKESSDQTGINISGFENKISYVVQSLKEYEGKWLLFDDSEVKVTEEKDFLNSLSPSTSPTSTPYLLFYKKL
Summary of the method: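 Enzyme-free wells gave the negative control, while test wells held 1nM USP1/UAF1 preincubated with compound for 15 min at room temperature. Ub-Rho at 150nM final started the reaction, and fluorescence at 480/540 nm was recorded kinetically.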

[18] = measured here: cell count channel max response
[19] = measured here: lipid channel max response

Sequence of Lysosomal acid glucosylceramidase (Homo sapiens) (P04062 whole entry, looked up): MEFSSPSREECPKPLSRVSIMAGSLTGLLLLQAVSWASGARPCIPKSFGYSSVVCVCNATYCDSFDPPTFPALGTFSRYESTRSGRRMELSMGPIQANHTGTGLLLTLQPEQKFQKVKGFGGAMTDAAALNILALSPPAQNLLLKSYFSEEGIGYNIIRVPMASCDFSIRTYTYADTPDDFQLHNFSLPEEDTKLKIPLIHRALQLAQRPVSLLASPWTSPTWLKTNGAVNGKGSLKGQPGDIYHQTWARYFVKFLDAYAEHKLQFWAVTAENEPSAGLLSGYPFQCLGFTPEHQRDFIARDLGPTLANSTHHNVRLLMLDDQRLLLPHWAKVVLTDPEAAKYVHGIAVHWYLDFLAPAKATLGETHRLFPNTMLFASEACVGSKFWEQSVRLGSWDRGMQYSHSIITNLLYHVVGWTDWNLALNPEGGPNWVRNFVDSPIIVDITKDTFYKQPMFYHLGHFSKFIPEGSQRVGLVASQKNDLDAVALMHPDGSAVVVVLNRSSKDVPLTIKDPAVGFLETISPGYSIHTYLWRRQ

COc1ccc(-c2nc3cnc(N4CCNCC4)nc3n(CCC#N)c2=O)cc1
25%: max response [9, 19]
active: Potency [2] 15.8 µM | Potency [8] 3.16 µM
17%: max response [9, 18]
inactive: Potency [1] > 11.4 µM | Potency [3] > 9.22 µM | Potency [4] > 46 µM | Potency [5] | Potency [6] | Potency [7] | activity change, negative = inhibition [9] 4.58% | outcome [10]

O=C(c1csnn1)N1CCC2(CCCN(C(c3ccccc3)c3ccccc3)C2)CC1
-8.95%: max response [9, 19]
inactive: Potency [1] > 11.4 µM | activity change, negative = inhibition [11] 1.14% | activity, negative = inhibition [12] 18.5% | Potency [4] > 46 µM | Potency [5] | Potency [6] | activity change, negative = inhibition [9] -2.23% | outcome [10]
-8.01%: max response [9, 18]

CN(C)Cc1ccccc1-c1nccc(NCc2cccs2)n1
4.85%: max response [9, 18]
inactive: activity change, negative = inhibition [13] 3.22% | activity change, negative = inhibition [11] -11.6% | activity, negative = inhibition [12] 0.159% | Potency [3] > 46 µM | Potency [4] > 46 µM | Potency [5] | Potency [15] | outcome [16] | activity change, negative = inhibition [9] 10.9% | Potency [17] | outcome [10]
active: Potency [2] 0.794 µM | Potency [14] 1.58 µM
9.23%: max response [9, 19]

COc1ccc(C(=O)N2CCC3(CCCN(C(c4ccccc4)c4ccccc4)C3)CC2)cc1
-2.89%: max response [9, 19]
inactive: Potency [1] > 11.4 µM | activity, negative = inhibition [12] 18.3% | Potency [4] > 46 µM | Potency [5] | activity change, negative = inhibition [9] -5.74% | outcome [10]
2.37%: max response [9, 18]

CC(C)CN1CCCC2(CCN(C(=O)c3cnccn3)CC2)C1
inactive: Potency [1] > 11.4 µM | Potency [2] | activity, negative = inhibition [12] 7.99% | Potency [4] > 46 µM | Potency [5] | Potency [6] | Potency [7] | activity change, negative = inhibition [9] 1.42% | outcome [10]
9.23%: max response [9, 19]
5.13%: max response [9, 18]

O=c1c(-c2ccc(F)cc2)nc2cnc(N3CCOCC3)nc2n1-c1ccccc1
active: Potency [8] 1.26 µM
5.39%: max response [9, 19]
7.89%: max response [9, 18]
inactive: Potency [1] > 11.4 µM | Potency [3] > 9.22 µM | Potency [4] > 46 µM | Potency [5] | activity change, negative = inhibition [9] -4.64% | outcome [10]

Cn1cccc1C(=O)N1CCC2(CCCN(C(c3ccccc3)c3ccccc3)C2)CC1
inactive: Potency [1] > 11.4 µM | activity, negative = inhibition [12] 6.33% | Potency [5] | Potency [6] | Potency [7] | activity change, negative = inhibition [9] 4.95% | outcome [10]
18.7%: max response [9, 19]
active: Potency [2] 12.6 µM
6.53%: max response [9, 18]

Source: PubChem BioAssay (NCATS)
